# Compounds with a hit are over-represented: about 7.2% of the library has one in this group of screens.
# Efflux pump inh – blocks antifungal efflux pumps in multiplex yeast assay; inhibition, % at 10 µM; S. cerevisiae Candida pump triplex, Nile Red efflux; 0.44% of 330,000 active;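 active means plate passing quality check with inhibition over a set limit, or well fluorescence over plate mean plus 4 SD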;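 further: Nile Red retained in pooled yeast measured as flow cytometry median fluorescence; 0% = buffer negative control and 100% = Enniatin B positive control; higher means more Nile Red kept so more efflux inhibition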
# Mot1-301 SUMO – blocks SUMOylation pathway, rescuing yeast Mot1-301 growth; S. cerevisiae Mot1-301 growth rescue, ATP luminescence, 38.5C; percent above DMSO median, 100 means doubled; growth rescue, % at 18.8 µM; 1% of 320,000 active; AID 2716;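 active means every valid replicate shows activation above 250% relative to neutral control wells; inactive means the rest, any valid replicate at or below 250%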;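 further: OY570 slx delta 5 strain wells were the positive control but not used for scaling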
# ALR inh – human ALR oxidase inhibition via reduced H2O2. P55789. purified ALR, DTT oxidation, H2O2 HRP-luminol luminescence. inhibition, % (concentration not given with the values). 3.8% of 290,000 active;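 active means mean replicate inhibition above about 79%, with every replicate also reaching it, limit read from the data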
# VLA-4 inh – inhibition in a human VLA-4 binding assay; P13612; VLA-4 expressing cells, ligand binding flow cytometry; inhibition, % (about 7 µM as worked out from the volumes in the protocol); 0.2% of 330,000 active; in the data active means inhibition above about 50%
# AHR act – human AHR activation. P35869. 2.5% of 320,000 active. AHR-responsive luciferase reporter cells, luminescence. AID 2796. activation, % at 5 µM; in the data active means activation above about 47%;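 further: 0% = vehicle wells and 100% = reference agonist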
# Target sequence (P35869 whole entry, looked up): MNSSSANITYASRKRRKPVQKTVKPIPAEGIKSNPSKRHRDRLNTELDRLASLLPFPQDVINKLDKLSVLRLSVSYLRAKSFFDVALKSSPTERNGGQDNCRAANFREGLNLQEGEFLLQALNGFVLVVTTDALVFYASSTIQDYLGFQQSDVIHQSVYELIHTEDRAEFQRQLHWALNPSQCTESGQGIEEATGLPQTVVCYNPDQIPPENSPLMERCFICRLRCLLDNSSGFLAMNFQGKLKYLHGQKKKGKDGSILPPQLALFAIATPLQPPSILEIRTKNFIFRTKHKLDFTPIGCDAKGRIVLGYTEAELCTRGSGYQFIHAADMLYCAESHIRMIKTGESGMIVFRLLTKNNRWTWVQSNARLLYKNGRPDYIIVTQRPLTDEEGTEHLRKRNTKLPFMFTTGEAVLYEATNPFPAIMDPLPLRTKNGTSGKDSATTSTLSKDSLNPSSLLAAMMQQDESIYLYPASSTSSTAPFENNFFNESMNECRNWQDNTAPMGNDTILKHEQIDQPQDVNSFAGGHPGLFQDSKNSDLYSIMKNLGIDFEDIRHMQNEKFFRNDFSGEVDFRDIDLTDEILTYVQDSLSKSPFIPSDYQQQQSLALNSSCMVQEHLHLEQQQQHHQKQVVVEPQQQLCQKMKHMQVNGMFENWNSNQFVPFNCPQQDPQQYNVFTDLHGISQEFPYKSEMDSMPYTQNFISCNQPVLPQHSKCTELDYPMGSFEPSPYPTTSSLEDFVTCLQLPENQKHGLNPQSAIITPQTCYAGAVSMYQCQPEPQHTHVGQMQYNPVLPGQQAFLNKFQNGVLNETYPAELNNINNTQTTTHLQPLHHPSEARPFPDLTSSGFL
# Bfl-1 A1 inh – inhibitors of the anti-apoptotic protein A1, read as caspase activation; MEF A1-2A-BIM cells, Caspase-Glo 3/7 luminescence, 3 h; percent of clofoctol response, vehicle zero; caspase activation, % (concentration not given with the values); 0.066% of 330,000 active;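 active means over half of replicate activation scores above 10%, or exactly half above 10 with the replicate mean above 10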
# Yeast Mot1 SUMO – inhibits SUMO pathway, affecting Mot1-301 yeast growth; growth activity, percent, % at 42 µM; 2,300 tested, under 10 active; S. cerevisiae Mot1-301 galactose growth, ATP luminescence, 24 h; -100 = growth of slx-deleted rescue strain; shares compounds with Mot1-301 SUMO;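 active means Signal drops as the depositor expects, and the fitted half-maximal dose is no more than ten times the top valid tested dose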;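 further: more negative values mean stronger growth rescue toward the control strain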
# The depositor's hits bear a star; · = no result given; + = active, no number.
SMILES,Efflux pump inh,Mot1-301 SUMO,ALR inh,VLA-4 inh,AHR act,Bfl-1 A1 inh,Yeast Mot1 SUMO
CCOC(=O)C1CCN(C(=O)CCCn2nc(C)c3c(C)n(-c4ccc(C)cc4)nc3c2=O)CC1,0,7,-2,-3,-1,1,·
CC(=O)Cc1nsc(Nc2cccc(C)c2)n1,0,901*,·,8,9,-1,0
Cn1cccc1CC(=O)N/N=C/c1cccc([N+](=O)[O-])c1,0,409*,43,6,8,-2,0
O=c1[nH]c(CN2CCN(CCO)CC2)nc2ccccc12,0,587*,-1,13,11,0,0
CN(C)S(=O)(=O)N1CCc2ccccc2C1,0,+,-1,1,0,·,0
CCn1nnc(-c2ccccc2NC(=O)c2cnccn2)n1,0,407*,-11,10,1,1,0
Cc1ccc(-c2nnn3c2nc(NCCc2ccc(S(N)(=O)=O)cc2)c2ccccc23)cc1,0,10,-4,10,37,0,·
CC[C@@H]1C/C=C\Cc2ccccc2[C@H](C(=O)C[C@@H](O)CC(C)=O)OC1=O,1,497*,-1,10,-1,1,-1
O=C(COC(=O)CNC(=O)c1ccc(Cl)cc1)Nc1ncc(C(F)(F)F)cc1Cl,0,596*,-2,-5,2,-1,0
Cc1cc(C(=O)NNC(=O)c2ccc(C)s2)c(C)o1,0,476*,-2,10,3,1,0
CCN(CC)S(=O)(=O)c1ccc(Cl)c(NC(=O)COC(=O)c2nc3nc(C)cc(C)n3n2)c1,0,-18,-6,-18,18,0,·
COCCNCc1ccccc1,0,647*,-8,-2,3,0,0
COc1ccc(NC2CC(=O)N(C(C)C)C2=O)cc1 (centres undefined),0,507*,9,7,1,-1,0
O=C(Nc1ccc(Cl)cc1)C1=Cc2ccccc2OC1,0,594*,-23,-3,72*,-5,-3
CC(=O)N/C(=C\c1ccccc1)C(=O)OCC(=O)c1ccccc1,0,679*,-2,-14,1,-5,0
COC(=O)c1ccccc1NC(=O)C1CC(=O)N(c2ccc(C)cc2)C1 (centres undefined),0,-5,-26,2,-2,1,·
Cc1[nH]c2ccccc2c1N=Nc1cc(C(=O)O)cc(C(=O)O)c1,0,-10,59,10,8,1,·
NCCCC[C@H]1CNC(=O)C(=O)N1CCC12CC3CC(CC(C3)C1)C2,0,-9,2,6,0,-1,·
CC(=O)N(c1ccccc1)C(C)c1nc(C#N)c(C#N)nc1C (centres undefined),0,26,-2,6,-1,0,·
CCOCCCNC(=O)C(c1ccc(OC)cc1)N(Cc1cccs1)C(=O)c1ccccn1 (centres undefined),0,522*,·,-5,-1,0,-1
O=C(N/N=C/c1ccco1)c1cc(-c2cccs2)[nH]n1,0,-3,18,1,26,0,·
CCOc1ccc(C(=O)NNC2CC(=O)N(CCc3ccccc3)C2=O)cc1OC (centres undefined),0,737*,-4,11,5,2,0
CN1C(=O)C(C)(C)c2cc(S(=O)(=O)N3CCC(C(=O)Nc4ccc(Cl)cc4)CC3)ccc21,0,30,2,-72,4,0,·
Cc1c(C(c2cccc(Br)c2)c2c(C)n(C)n(-c3ccccc3)c2=O)c(=O)n(-c2ccccc2)n1C,0,3,-5,6,-1,1,·
CCc1nc2ccccc2n1Cc1ccc(OC)c(OC)c1,0,4,8,10,1,1,·
SMILES,Efflux pump inh,Mot1-301 SUMO,ALR inh,VLA-4 inh,AHR act,Bfl-1 A1 inh,Yeast Mot1 SUMO
CC(C)NC(=O)CN1CCN(c2ncccn2)CC1,0,-10,-2,8,-2,0,·
COC(=O)c1c(NC(=O)CSc2nc3nc(C)cc(C)n3n2)sc(C)c1C,0,-5,2,2,-1,0,·
COc1ccc(C2C(C(=O)Nc3cc(OC)c(OC)c(OC)c3)c3ccccc3C(=O)N2C)cc1 (centres undefined),0,465*,-2,15,0,0,0
O=C1CC(N(CCc2ccccc2)C(=S)Nc2ccccc2)C(=O)N1c1ccc(F)cc1 (centres undefined),0,700*,-10,1,3,0,0
COc1cccc(NS(=O)(=O)c2ccc(NC(C)=O)cc2)c1,0,4,-16,5,-1,0,·
CN(Cc1ccccc1)C(=O)c1cn(C)c2ccc(S(=O)(=O)N3CCCC3)cc2c1=O,1,-10,-6,6,1,0,·
COC(=O)c1ccncc1C(=O)Nc1ccc(OC)cc1,0,-4,-14,9,0,-1,·
O=c1cc(CO)oc(C(Nc2ccccn2)c2ccsc2)c1O (centres undefined),0,14,-23,3,10,-1,·
CC(C)CCNC(=O)C1CCC(CNS(=O)(=O)c2ccc(Cl)cc2)CC1 (centres undefined),0,205,-12,24,·,1,·
O=C(O)CCC(NC(=O)c1ccc(Cl)cc1)C(=O)O (centres undefined),0,+,-4,11,-2,1,0
CS(=O)(=O)n1nc(-c2ccc(Cl)cc2)nc1SCc1ccccc1,0,28,-2,1,12,-1,·
CC(=O)Nc1c(Cl)n(C(C)=O)c2ccccc12,0,8,7,5,37,1,·
Cc1cccc(NC(=O)CCCCC(=O)Nc2cccc(C)c2)c1,0,-4,-14,2,-1,1,·
CCN1C(=O)[C@H]2[C@@H](c3ccc(C)cc3)N3C(=O)N(c4cccc(F)c4)C(=O)[C@@]3(C)[C@H]2C1=O,0,-5,·,-3,0,0,·
O=C(Nc1ccc(Cl)cc1)N1CCC(c2nc(-c3ccc(F)cc3)no2)CC1,0,+,-1,-32,3,0,0
CC(NC(=O)C1CCCCC1)C(=O)NC1=NCCS1 (centres undefined),0,566*,-4,-5,0,0,0
CC1CCCC(N2C(=O)NC(NC(=O)c3ccco3)(C(F)(F)F)C2=O)C1C (centres undefined),0,510*,-2,8,6,1,-1
Brc1ccc(-c2cn3cccnc3n2)cc1,0,662*,-3,1,-8,0,-1

# Assay outcomes from PubChem.
